Measured values: PubChem BioAssay (NCATS)
“And” between values parts separate entries of the source, which are not always exact repeats. Equal values may be shown once. Results filed as inconclusive are left out. The source made the active and inactive calls. Calls follow the shape of the dose curve; as a rule, active = well fitted curve in the direction sought with a large enough effect; inconclusive = small, poorly fitted or top-dose-only effect, or another doubt; inactive = no such curve, though single readings can be large; an effect the other way counts as inactive or inconclusive.

How the values were obtained:
HaCat [1] = experiment: Cytotoxic Profiling of Annotated Libraries Using Quantitative High-Throughput Screening (AID 1296008); conditions: Five cell lines viability, CellTiter-Glo ATP luminescence, 48-72 h; hits give low values; also: nearly all actives have a fitted effect of over 60% in size
Method in brief: (§1)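 Cytotoxicity was measured as CellTiter-Glo ATP luminescence, read after 10 min at room temperature. Compound treatment of the cells lasted 48 or 72 hr at 37 degrees Celsius in a qHTS format.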

KB-3-1 = experiment: as above; conditions: Five cell lines viability, CellTiter-Glo ATP luminescence, 48-72 h; max response: hits give low values
Method in brief: as §1

NIH3T3 [2] = experiment: as above; conditions: Five cell lines viability, CellTiter-Glo ATP luminescence, 48-72 h; max response: hits give low values
Method in brief: as §1

HACAT [3] = experiment: qHTS assay to identify novel small-molecules to repurpose for Merkel cell carcinoma treatment (AID 1296009); conditions: MCC and control cell lines, CellTiter-Glo viability, 72 h; at 44.8 µM (top of the series); also: nearly all actives have a fitted effect of over 60% in size
Method in brief: (§2)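 72 hr, 37 degree celsius; NPC 8-pt / MIPE 11-pt dose response; compound pinned in DMSO; CellTiter-Glo, 10 min RT, luminescence; normalized to no-cell and DMSO controls.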

C33A = experiment: Primary qHTS to identify gynecologic anti-cancer compounds using libraries of approved drugs and bioactive compounds (AID 1345084); conditions: Gynecologic cancer cell panel viability, ATPlite luminescence, 48 h; series mostly up to 57.5 µM; also: nearly all actives have a fitted effect of over 55% in size
Method in brief: (§3)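 Five-concentration response, 48 h; readout is ATP-driven luciferase luminescence.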

CASKI = experiment: as above; conditions: Gynecologic cancer cell panel viability, ATPlite luminescence, 48 h; series mostly up to 57.5 µM
Method in brief: as §3

Es-2 = experiment: as above; conditions: Gynecologic cancer cell panel viability, ATPlite luminescence, 48 h; series mostly up to 57.5 µM
Method in brief: as §3

HeLa = experiment: as above; conditions: Gynecologic cancer cell panel viability, ATPlite luminescence, 48 h; series mostly up to 57.5 µM
Method in brief: as §3

Hek293T = experiment: as above; conditions: Gynecologic cancer cell panel viability, ATPlite luminescence, 48 h, control line for the selectivity index; series mostly up to 57.5 µM
Method in brief: as §3

JEG-3 = experiment: as above; conditions: Gynecologic cancer cell panel viability, ATPlite luminescence, 48 h; series mostly up to 57.5 µM
Method in brief: as §3

OV90 = experiment: as above; conditions: Gynecologic cancer cell panel viability, ATPlite luminescence, 48 h; series mostly up to 57.5 µM
Method in brief: as §3

PA-1 = experiment: as above; conditions: Gynecologic cancer cell panel viability, ATPlite luminescence, 48 h; series mostly up to 57.5 µM
Method in brief: as §3

MCC-13 = experiment: qHTS assay to identify novel small-molecules to repurpose for Merkel cell carcinoma treatment (AID 1296009); conditions: MCC and control cell lines, CellTiter-Glo viability, 72 h; series mostly up to 46 µM; also: nearly all actives have a fitted effect of over 60% in size
Method in brief: as §2

MCC-26 = experiment: as above; conditions: MCC and control cell lines, CellTiter-Glo viability, 72 h; series mostly up to 46 µM
Method in brief: as §2

MKL-1 = experiment: as above; conditions: MCC and control cell lines, CellTiter-Glo viability, 72 h; series mostly up to 46 µM
Method in brief: as §2

MKL-2 = experiment: as above; conditions: MCC and control cell lines, CellTiter-Glo viability, 72 h; series mostly up to 46 µM
Method in brief: as §2

UISO = experiment: as above; conditions: MCC and control cell lines, CellTiter-Glo viability, 72 h; series mostly up to 46 µM
Method in brief: as §2

WaGa = experiment: as above; conditions: MCC and control cell lines, CellTiter-Glo viability, 72 h; series mostly up to 46 µM
Method in brief: as §2

NIH3T3 [4] = experiment: as above; conditions: MCC and control cell lines, CellTiter-Glo viability, 72 h; at 44.8 µM (top of the series)
Method in brief: as §2
% is scaled to controls: 0 for no effect and ±100 for the full control effect.

CC1CC(OC(=O)C(O)c2ccccc2)CC(C)(C)C1 (stereo not drawn)
inactive: outcome (HaCat [1]) | max response (KB-3-1) 19.9% and -6.72% | max response (NIH3T3 [2]) 2.78% | outcome (HACAT [3]) | Potency (C33A) | Potency (CASKI) | Potency (Es-2) | Potency (HeLa) | Potency (Hek293T) | Potency (JEG-3) | Potency (OV90) | Potency (PA-1)

C=C1C(CCl)(CCl)C2(Cl)C(Cl)C(Cl)C1(Cl)C2(Cl)Cl (stereo not drawn)
inactive: max response (KB-3-1) 3.52%

CCN(CC)CCOCCOC(=O)C(CC)(CC)c1ccccc1
inactive: outcome (HaCat [1]) | max response (KB-3-1) -1.64% and -0.0412% | max response (NIH3T3 [2]) 0.0854% | outcome (HACAT [3]) | Potency (C33A) | Potency (CASKI) | Potency (Es-2) | Potency (HeLa) | Potency (Hek293T) | Potency (JEG-3) | Potency (PA-1)

C=CC1=C(C(=O)O)N2C(=O)[C@@H](NC(=O)/C(=N/OCC(=O)O)c3csc(N)n3)[C@H]2SC1 (stereo in doubt)
inactive: max response (KB-3-1) -4.79%

CN(C)C=Nc1c(I)cc(I)c(CCC(=O)O)c1I
inactive: max response (KB-3-1) 0.601%

CN(C)CCCSc1ccccc1NC(=O)/C=C/c1ccccc1
inactive: outcome (HaCat [1]) | max response (KB-3-1) -0.0858% | outcome (HACAT [3]) | outcome (MCC-13) | outcome (MCC-26) | outcome (MKL-1) | outcome (MKL-2) | outcome (UISO) | outcome (WaGa) | Potency (C33A) | Potency (CASKI) | Potency (Es-2) | Potency (HeLa) | Potency (Hek293T) | Potency (JEG-3) | Potency (PA-1)

Nc1ccc(N=Nc2ccccc2)c(N)n1
inactive: max response (HaCat [1]) 0.77% | max response (KB-3-1) 1.52% | max response (NIH3T3 [2]) -0.826% | outcome (MCC-13) | outcome (MCC-26) | outcome (MKL-1) | outcome (MKL-2) | outcome (UISO) | outcome (WaGa) | Potency (C33A) | Potency (CASKI) | Potency (Es-2) | Potency (Hek293T) | Potency (JEG-3)

CC(C)c1nc(N(C)S(C)(=O)=O)nc(-c2ccc(F)cc2)c1/C=C/C(O)CC(O)CC(=O)O (stereo not drawn)
inactive: max response (KB-3-1) 0.926%

Cc1cc2nc3c(=O)[nH]c(=O)nc-3n(C[C@H](O)[C@H](O)[C@H](O)COP(=O)(O)OP(=O)(O)OC[C@H]3O[C@@H](n4cnc5c(N)ncnc54)[C@H](O)[C@@H]3O)c2cc1C
inactive: max response (KB-3-1) -11%

O=C1C2CC3CC1CC(O)(C3)C2
inactive: max response (KB-3-1) 2.59%

O=C(O)Cc1cc(I)c(Oc2ccc(O)c(I)c2)c(I)c1
inactive: outcome (HaCat [1]) | max response (KB-3-1) 1.68% and -7.08% | outcome (NIH3T3 [2]) | outcome (HACAT [3]) | outcome (NIH3T3 [4]) | Potency (C33A) | Potency (CASKI) | Potency (Es-2) | Potency (HeLa) | Potency (Hek293T) | Potency (JEG-3) | Potency (OV90) | Potency (PA-1)

C=O
inactive: max response (KB-3-1) 3.28%

CCN(CC)C(=S)S
inactive: max response (KB-3-1) 3.72%

C=C1CC[C@H](O)CC1=C/C=C1\CCC[C@]2(C)[C@@H]([C@H](C)/C=C/[C@H](C)C(C)C)CC[C@@H]12
inactive: outcome (HaCat [1]) | max response (KB-3-1) 7.88% and 8.32% | outcome (HACAT [3]) | Potency (C33A) | Potency (CASKI) | Potency (Es-2) | Potency (HeLa) | Potency (Hek293T) | Potency (JEG-3) | Potency (OV90) | Potency (PA-1)

C=CC1=C(C(=O)O)N2C(=O)[C@@H](NC(=O)/C(=N\O)c3csc(N)n3)[C@H]2SC1 (stereo in doubt)
inactive: max response (KB-3-1) 5.78% and -12.7%

CCSc1ccc2c(c1)N(CCCN1CCN(C)CC1)c1ccccc1S2
inactive: max response (KB-3-1) -2.13%

c1ccc(-n2cnnn2)cc1
inactive: max response (KB-3-1) 0.0496%
